Results published in publication PMC4336329 (PLoS ONE, 2015).
Out of some 310,000 compounds screened, about 14,000 (4.5%) showed an effect of 50% or more. Effects have a minus sign here. The list comes from a sample in which strong results are over-represented; it also holds similar structures and randomly drawn compounds.

Molecular target: human ether-à-go-go-related gene (hERG) potassium channel (human, UniProt Q12809)
Test: primary screen, population patch clamp on CHO cells stably expressing hERG; higher = less effect of the substance
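Also: peak tail current of the secondary pulse compared with the same well before compound.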

Sequence of human ether-à-go-go-related gene (hERG) potassium channel (Q12809 whole entry, looked up): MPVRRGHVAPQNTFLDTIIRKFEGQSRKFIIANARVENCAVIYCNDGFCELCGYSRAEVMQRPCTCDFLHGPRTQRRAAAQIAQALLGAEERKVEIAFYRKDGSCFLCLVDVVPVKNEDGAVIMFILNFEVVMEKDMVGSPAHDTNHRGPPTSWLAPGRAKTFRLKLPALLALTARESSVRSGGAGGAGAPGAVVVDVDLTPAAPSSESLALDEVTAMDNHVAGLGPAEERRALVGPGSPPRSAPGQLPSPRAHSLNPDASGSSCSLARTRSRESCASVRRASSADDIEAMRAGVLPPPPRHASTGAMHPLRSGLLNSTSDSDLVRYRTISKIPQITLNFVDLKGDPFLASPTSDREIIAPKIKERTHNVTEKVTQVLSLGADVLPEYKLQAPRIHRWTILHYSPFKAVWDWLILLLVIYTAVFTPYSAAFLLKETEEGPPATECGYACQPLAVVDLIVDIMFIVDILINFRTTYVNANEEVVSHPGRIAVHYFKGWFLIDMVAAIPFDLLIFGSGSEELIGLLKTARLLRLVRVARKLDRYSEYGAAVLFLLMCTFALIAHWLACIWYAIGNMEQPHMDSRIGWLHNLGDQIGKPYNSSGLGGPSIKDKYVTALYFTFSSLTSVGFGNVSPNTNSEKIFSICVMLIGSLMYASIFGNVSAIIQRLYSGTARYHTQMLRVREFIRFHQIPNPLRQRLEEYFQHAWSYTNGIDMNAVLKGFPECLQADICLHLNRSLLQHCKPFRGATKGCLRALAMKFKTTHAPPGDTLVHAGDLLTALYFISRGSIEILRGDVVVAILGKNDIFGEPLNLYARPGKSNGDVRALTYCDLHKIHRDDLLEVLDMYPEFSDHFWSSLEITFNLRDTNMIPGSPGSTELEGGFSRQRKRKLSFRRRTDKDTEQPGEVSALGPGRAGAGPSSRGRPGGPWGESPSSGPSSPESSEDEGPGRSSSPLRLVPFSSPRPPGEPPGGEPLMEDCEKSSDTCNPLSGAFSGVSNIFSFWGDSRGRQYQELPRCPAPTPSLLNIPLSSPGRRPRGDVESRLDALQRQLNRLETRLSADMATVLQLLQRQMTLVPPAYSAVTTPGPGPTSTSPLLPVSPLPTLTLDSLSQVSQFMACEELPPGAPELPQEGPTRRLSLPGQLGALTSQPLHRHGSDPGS

SMILES | hERG current change (%, negative = inhibition) at 10uM
CN(C)c1ccc(/C=N/n2c(C3CCCCC3)n[nH]c2=S)cc1 | 20%
COc1ccc(NC(=O)/C(C#N)=C\c2ccc(Br)o2)cc1 | 4.52%
COc1ccc(C(=O)Nc2ccc3nc(N4CCN(C)CC4)cc(C)c3c2)c(OC)c1 | -0.388%
O=C(CN1C(=O)NC2(CCCCCCC2)C1=O)Nc1ccc(Br)cc1 | 5.19%
NC(=O)c1ccc[n+](CC(=O)OCCC23CC4CC(CC(C4)C2)C3)c1.[Cl-] | 11.8%
CCN(Cc1ccccc1)c1ccc(/C=N/N=C(N)N)cc1 | -25%
O=c1cc(CCl)nc2sc3ccccc3n12 | 8.04%
COc1cccc(-c2ccc3nnc(SCC(=O)N4CCOCC4)n3n2)c1 | -6.27%
CCOc1ccc(-n2c(SCC(N)=O)nc3c(c2=O)SCC3)cc1 | 12%
O=C(N/N=C/c1ccc([N+](=O)[O-])cc1)c1cccc2cc[nH]c12 | 12.4%
O=C(O)c1cc(-c2ccc(Cl)cc2)n(-c2ccc(Cl)cc2)n1 | 38.2%
CCN(CC)S(=O)(=O)c1ccc(-c2nnc(SCc3nnc(-c4ccc(C)cc4)o3)o2)cc1 | 8.8%
Cc1ccc(S(=O)(=O)NCCCCCC(=O)NC(C)(C)CO)cc1 | 13.7%
COc1cccc(NC(=O)CC2(CC(=O)O)CCCC2)c1 | -39.8%
CC(=O)N1CCN(Cc2nc3cc(NC(=O)c4cccc(Br)c4)ccc3n2C)CC1 | -70%
CCc1sc(C(=O)N2CCN(c3ccc(F)cc3)CC2)cc1C | -16.3%
O=C(NC1CCCc2c1cnn2-c1cc(F)cc(F)c1)c1ccccn1 (stereo not shown) | -52.4%
COc1ccc(N2CCN(C(=O)CCC(=O)NNc3nc4ccccc4c4nc(C)nn34)CC2)cc1 | -29.1%
COc1ccccc1CN1CCCC(C(=O)c2ccccc2SC)C1 (stereo not shown) | -71.1%
CSc1nc2c(ccc3ccccc32)o1 | 12.9%
CCOC(=O)C1=C(C)NC(=O)NC1c1cc2c(cc1Br)OCO2 (stereo not shown) | 6.32%
COc1cccc(CNCCc2c[nH]c3ccccc23)c1OCc1ccccc1F.Cl | -55.8%

SMILES | hERG current change (%, negative = inhibition) at 10uM
CCOC(=O)Cn1c(=O)n(Cc2ccco2)c(=O)c2ccc(C(=O)NC3CCCC3)cc21 | -18.9%
O=C(NCC(=O)N1CCN(S(=O)(=O)c2ccccc2)CC1)c1ccc2ccccc2c1 | -53.5%
COc1cc(/C=N/NC(=O)c2cc(C)n(-c3ccc(F)cc3)c2C)cc(OC)c1O | -13.4%
CC(C)C(c1nnnn1C1CCCCC1)N1CCc2ccccc2C1 (stereo not shown) | 2.91%
O=C(/C=C/c1ccccc1)C1C(=O)c2ccccc2C1=O | -0.201%
Cc1cc(C(=O)OCC(=O)N2CCCC2)c2ccccc2n1 | -9.04%
O=C(c1cccs1)N1CCN(c2ncc(C(F)(F)F)cc2Cl)CC1 | -65%
Cl.O=C1CC(=C(c2ccccc2)c2ccccc2)C(=O)N1CCCCN1CCN(c2cccc(Cl)c2)CC1 | -46%
Clc1ccc(SCCCN2CCCCC2)cc1.O=C(O)C(=O)O | -76%
O=C(O)C(=O)O.c1ccc(COc2cccc(CN3CCCCC3)c2)cc1 | -19.2%
Cn1c2ccccc2c2nnc(SCC(=O)Nc3cccc(O)c3)nc21 | -45.6%
CCCCc1nnc(NC(=O)C2CCN(c3ncnc4sc(C)c(C)c34)CC2)s1 | 16.6%
COc1ccc(S(N)(=O)=O)cc1C(=O)NCCCN1CCN(c2ccccc2OC)CC1.CS(=O)(=O)O | 2.27%
CC1C/C(=N\NC(=S)NC(C)C)CC(C)(C)C1 (stereo not shown) | 9.06%
C=CCc1ccc(OCCOCCN(C)C)c(OC)c1.O=C(O)C(=O)O | -27.5%
N/C(=N\OC(=O)Cc1ccc([N+](=O)[O-])cc1)c1cccc(Br)c1 | 3.08%
O=C(COC(=O)c1ccccn1)Nc1ncc(C(F)(F)F)cc1Cl | -11.7%
Cc1ccc2nc(-c3ccncc3)c(NC3CCCC3)n2c1 | -54.2%
CCOC(=O)COc1ccc(N)cc1CC(NC(C)=O)(C(=O)OCC)C(=O)OCC | -72.7%
COc1cccc(C(=O)OCn2nnc3ccccc3c2=O)c1 | 0.671%
CN(C)S(=O)(=O)c1ccc(NC(=O)CSc2nc3ccccc3n2-c2ccccc2)cc1 | 24.2%
Cn1c2ccccc2c2c(C(=O)O)cn(C3CCCC3)c(=O)c21 | 7.78%

SMILES | hERG current change (%, negative = inhibition) at 10uM
CC[C@H](C)Cc1cn([C@@H](CCCN=C(NC(=O)OC(C)(C)C)NC(=O)OC(C)(C)C)C(=O)NCCCCCCCCCCC(=O)N2CCN(C(=O)OC(C)(C)C)CC2)nn1 | 4.2%
COCC(C)NC(=O)CSc1nc2ccccc2n1CCc1ccccc1 (stereo not shown) | -8.53%
Oc1cccc(Nc2nc(-c3ccccc3)nc3ccccc23)c1 | 9.56%
CCOc1ccc(NC(=O)N2CC=C(n3c(=O)[nH]c4ccccc43)CC2)cc1 | -8.9%
CC1C/C(=C/c2cccn2C)C(=O)/C(=C/c2cccn2C)C1 (stereo not shown) | 9.5%
CC(/C=C/c1ccccc1)=N\NC(=O)c1ccc2c(c1)OCCO2 | 3.3%
COc1ccc(S(=O)(=O)N2CCN(CC(=O)Nc3cccc(F)c3)CC2)cc1 | -54.1%
CCCNC(=O)COc1coc(CN2CCN(C(=O)c3ccco3)CC2)cc1=O | 3.56%
O=C(CN1CCN(c2ccccc2)CC1)Nc1ccc(F)cc1 | -39.7%
COc1ccc(-c2nnnn2C)cc1S(=O)(=O)NCCc1ccccc1 | -2.23%
C/C(=N\Nc1ccccn1)c1ccc(C(C)C)cc1 | 23.7%
COCCn1c(SCC(=O)Nc2sc(C)c(C)c2C#N)nnc1C(C)C | -3.62%
CCC1=Nc2cc(C(=O)NCCN3CCOCC3)ccc2Sc2ccc(C)cc21 | -82.3%
CCOc1ccc(NC(=O)CCSc2ccc(C)cc2)cc1 | 8.63%
Cc1ccc2occ(C(c3nnnn3C3CCCC3)N3CCN(C(=O)c4ccco4)CC3)c(=O)c2c1 (stereo not shown) | -45.7%
COCCN(CC(=O)Nc1cccc(C)c1C)C(=O)c1cc(-c2ccncc2)nc2ccccc12 | -57.3%
CCOc1cc(S(=O)(=O)NCC2CCCO2)ccc1F (stereo not shown) | 13.8%
O=C(c1cccn2c(=O)c3ccc(Cl)cc3nc12)N1CCC2(CC1)OCCO2 | -11.2%
O=C(Cn1cnc2ccccc2c1=O)Nc1cccc(-c2nnc3n2CCCCC3)c1 | 0.387%
CCC1CCCCN1S(=O)(=O)c1ccccc1 (stereo not shown) | -13%
Brc1ccc(-c2nnc3sc(CN4CCN(c5ccccc5)CC4)cn23)cc1 | -1.83%
O=C(Nc1cccc(S(=O)(=O)N2CCCC2)c1)c1ccc2c(=O)n3c(nc2c1)CCCCC3 | -57.1%

SMILES | hERG current change (%, negative = inhibition) at 10uM
CCOC(=O)c1cnc2ccc(C)cc2c1NCCO | -66.4%
CN(CC(=O)Nc1ccc(C(N)=O)cc1)CC(=O)Nc1ccccc1Cl | -5.04%
O=[N+]([O-])c1ccc(CN2CCOCCOCCOCC2)cc1 | -59.1%
CC(/C=N/Nc1ncc(C)c(=O)[nH]1)=C\c1ccccc1 | -53%
Cc1ccc(-n2c(SCC(=O)NCc3ccco3)nc3c(sc4ccccc43)c2=O)cc1 | 14.8%
COCCn1c(C)cc(C(=O)COC(=O)c2cncc(Br)c2)c1C | -31.3%
CCc1ccc(N(C(=O)Cc2cccs2)C(C(=O)NC2CCCCC2)c2cn(C)nc2C)cc1 (stereo not shown) | -21.4%
O=C(Nc1ccnn1C1CCN(CC2CC=CCC2)CC1)c1ccccc1Cl (stereo not shown) | -70.7%
CCN(C(=O)CSc1nc(-c2cccs2)nc2ccccc12)C1CCS(=O)(=O)C1 (stereo not shown) | -95.6%
NC(=S)N/N=C/c1ccc(C(F)(F)F)cc1 | 11%
CCN1CCN(c2ccc(S(=O)(=O)N3CCCCC3)cc2NC(=O)COc2ccccc2)CC1 | -66.6%
O=C(/C=C/c1ccc([N+](=O)[O-])cc1)c1cccs1 | -23.4%
COc1ccc(C)cc1NS(=O)(=O)c1ccc2c(c1)oc(=O)n2C | 16.2%
CCC(C)(C)NC(=O)C(C(C)C)N(CC1CCCO1)C(=O)CNS(=O)(=O)c1ccccc1 (stereo not shown) | -2.21%
Cc1c(CN2CCN(C)C(CCO)C2)[nH]c2c(Cl)cccc12 (stereo not shown) | -42%
Cc1cc(Nc2ccc3c(c2)OCCO3)n2ncnc2n1 | -42.7%
CCc1ccccc1N(C(C)=O)c1nc(CCl)cs1 | 6.77%
Cc1ccc(NC(=S)N(CCN(C)C)Cc2cc3cc(C)cc(C)c3[nH]c2=O)cc1 | -7.41%
Cc1cccn2c(=O)c3cc(C(=O)NC4CCCC4)c(=N)n(Cc4ccc(F)cc4)c3nc12 | -68.2%
